Rows were chosen to be rich in hits. Some 0.95% of all compounds tested hit in one or more screens of this group.
Giardia FBPA inh-1: qHTS Assay for Inhibitors of Fructose-1,6-bisphosphate Aldolase from Giardia Lamblia; 290,000 tested, 0.71% active; purified Giardia FBPA; Potency, µM (top dose mostly 59.6 µM), for inactives: at the highest dose activity, negative = inhibition, actives largely listed as inhibitors; AID 2451, 2010; also: nearly all actives have a fitted effect of over 55% in size
Target sequence (A8B2U2 whole entry, looked up): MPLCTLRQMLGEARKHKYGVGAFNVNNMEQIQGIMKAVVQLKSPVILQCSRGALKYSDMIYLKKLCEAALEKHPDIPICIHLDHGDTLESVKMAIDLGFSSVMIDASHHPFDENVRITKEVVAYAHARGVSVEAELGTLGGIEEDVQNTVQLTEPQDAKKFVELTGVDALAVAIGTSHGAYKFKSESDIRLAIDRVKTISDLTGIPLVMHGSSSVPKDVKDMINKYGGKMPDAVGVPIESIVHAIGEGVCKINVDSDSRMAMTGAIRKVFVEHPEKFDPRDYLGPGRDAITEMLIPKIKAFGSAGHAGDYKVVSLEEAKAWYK
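40 nM FBPA preincubated 10 min at RT with compound (up to 57.5 uM final), then substrate plus GAPDH/TPI/NAD/arsenate coupling and diaphorase/resazurin added. Fluorescence read after 20 min at RT, 525/598 nm.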
LmPK inhibitor: qHTS Assay for Inhibitors of Leishmania Mexicana Pyruvate Kinase (LmPK); 290,000 tested, 0.37% active; Q27686; Potency, µM (doses to about 57.5 µM), inactives show top-dose activity change, negative = inhibition, hits mostly inhibitors; purified LmPK, Kinase-Glo ATP luminescence, 1 h
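Purified LmPK (0.1 nM) with 0.5 mM PEP and 0.1 mM ADP in imidazole buffer pH 7.2 with MgCl2/KCl, 1 h at room temperature. ATP formed was read by luciferase luminescence and normalized to no-enzyme and uninhibited controls.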
TbPYK inhibitor: qHTS of Trypanosoma Brucei Inhibitors | pyruvate kinase (Trypanosoma brucei), Q57TT1 | TbPYK enzyme, Kinase-Glo Plus ATP luminescence, 45 min | Potency, µM (highest dose often 76.8 µM), for inactives: at the top dose activity, negative = inhibition, hits mostly inhibitors | 410,000 tested, 0.12% active | AID 624173, 2012; also: nearly all actives have a fitted effect of over 50% in size
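Screened from lowest to highest concentration, compounds were pinned into TbPYK/substrate mixtures, and ADP (130 uM final) was added. Plates sat at room temperature for 45 min prior to Kinase-Glo Plus detection by luminescence.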
RE007 growth inh: qHTS Assay for Inhibitors of the HIV-1 protein Vpr | 360,000 tested, 0.21% active | AID 651644, 2012 | S. pombe RE007 Vpr strain, BacTiter-Glo ATP luminescence, 24 h | Potency, µM (top dose mostly 92.2 µM), for inactives: at the highest dose activity change, negative = less growth, actives largely listed as inhibitors; active = well fitted falling curve with a large enough effect; inconclusive = small, poorly fitted or top-dose-only effect; inactive = no such curve, though single readings can be large or run the other way; also: nearly all actives have a fitted effect of over 50% in size
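Fission yeast strain RE007, carrying one chromosomally integrated HIV-1 vpr copy, was seeded at OD 0.01 in PMG+AL medium with 23 nL pinned compound. After 24 h at 30 °C and 99% humidity, viability was read by BacTiter-Glo luminescence.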
Giardia growth: qHTS Assay for Inhibitors of Fructose-1,6-bisphosphate Aldolase from Giardia Lamblia: Giardia lamblia growth inhibition; shares compounds with Giardia FBPA inh-1; Giardia lamblia trophozoite growth inhibition; Potency, µM (highest dose often 57.5 µM), without a hit: at the top dose activity change, negative = inhibition, most hits filed as inhibitors; 1,500 tested, 5% active; AID 2785, 2010;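 also: trophozoites exposed to compound for 48 h at 37 °C; nearly all actives have a fitted effect of over 70% in size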
Mammal cell tox: qHTS Assay for Inhibitors of Fructose-1,6-bisphosphate Aldolase from Giardia Lamblia: Mammalian cellular toxicity; 1,500 tested, 4% active; mammalian cell viability counter-screen, qHTS; AID 2786, 2010; Potency, µM (highest dose often 57.5 µM), for the others: top-dose viability change, negative = toxicity, most hits filed as inhibitors; shares compounds with Giardia FBPA inh-1;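 also: Chinese hamster ovary cells used as mammalian cytotoxicity surrogate; viability measured as cellular ATP by luminescence; compound exposure lasted 48 h before reading; nearly all actives have a fitted effect of over 60% in size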
Giardia FBPA inh-2: qHTS Assay for Inhibitors of Fructose-1,6-bisphosphate Aldolase from Giardia Lamblia: Primary screen confirmation. 1,500 tested, 5% active. shares compounds with Giardia FBPA inh-1. Potency, µM (series often up to 57.5 µM), for the others: top-dose activity change, negative = inhibition, actives largely listed as inhibitors. purified Giardia aldolase enzyme activity, qHTS; also: nearly all actives have a fitted effect of over 45% in size
Rabbit aldolase: qHTS Assay for Inhibitors of Fructose-1,6-bisphosphate Aldolase from Giardia Lamblia: Rabbit FBPA Selectivity; shares compounds with Giardia FBPA inh-1; Rabbit muscle FBPA enzyme inhibition, selectivity counter-screen; Potency, µM (highest dose often 57.5 µM), inactives show at the top dose activity, negative = inhibition, most hits filed as inhibitors; 1,500 tested, 4% active; also: nearly all actives have a fitted effect of over 60% in size
Target sequence (P00883 whole entry, looked up): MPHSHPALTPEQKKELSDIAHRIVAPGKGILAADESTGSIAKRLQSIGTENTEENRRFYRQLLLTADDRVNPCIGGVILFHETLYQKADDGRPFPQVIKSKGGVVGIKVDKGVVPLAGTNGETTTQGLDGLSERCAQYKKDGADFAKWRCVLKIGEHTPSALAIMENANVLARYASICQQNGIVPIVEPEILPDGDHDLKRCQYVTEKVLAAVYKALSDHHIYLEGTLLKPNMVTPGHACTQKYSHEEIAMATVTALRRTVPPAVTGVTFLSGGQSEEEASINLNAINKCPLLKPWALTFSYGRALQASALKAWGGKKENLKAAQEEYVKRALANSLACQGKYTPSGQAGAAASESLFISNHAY
GAPDH counter: qHTS Assay for Inhibitors of Fructose-1,6-bisphosphate Aldolase from Giardia Lamblia: Coupling assay counterscreen confirmation; shares compounds with Giardia FBPA inh-1; GAPDH coupling enzyme counterscreen, biochemical, qHTS; Potency, µM (highest dose often 57.5 µM), for the others: at the top dose activity change, negative = inhibition, actives largely listed as inhibitors; 1,500 tested, 6% active; also: nearly all actives have a fitted effect of over 55% in size
Starred values were filed as active, the others as inactive; ? = inconclusive; / = no result given; [ ] = dose if it differs, or a comment. Unless noted, calls follow the shape of the dose curve; as a rule, active = well fitted curve in the direction sought with a large enough effect; inconclusive = small, poorly fitted or top-dose-only effect, or another doubt; inactive = no such curve, though single readings can be large; an effect the other way counts as inactive or inconclusive. % is scaled to controls: 0 for no effect and ±100 for the full control effect; potency is read from the fitted curve at half-maximal effect.

SMILES | Giardia FBPA inh-1 | LmPK inhibitor | TbPYK inhibitor | RE007 growth inh | Giardia growth | Mammal cell tox | Giardia FBPA inh-2 | Rabbit aldolase | GAPDH counter
COc1cc(/C=C2\SC(c3ccc(C)cc3)=NC2=O)ccc1O | 18µM* | 28µM* | ? | -12% | 26% | -3% | ? | -30% | -1%
Cc1ccc(CCNC(=O)Cn2ncc3c([nH]c4ccc(C)cc43)c2=O)cc1 | / | / | -1% | / | / | / | / | / | /
Brc1ccc(CN2CCN(Cc3c[nH]c4ccccc34)CC2)cc1 | 14µM* | -9% | 5% | 4% | 20µM* | -8% | -4% | 1% | 1%
COc1ccc(CCNC(=O)CSc2nnc(-c3ccco3)c(-c3ccco3)n2)cc1OC | 13µM* | 11% | / | / | -22% | -9% | -27% | -23% | -25%
Cn1ncnc2c(=O)n(C)c(=O)nc1-2 | 0.5µM* | -1% | -3% | -25% | 13µM* | 8.9µM* | 3.2µM* | 4.5µM* | 2.5µM*
O=c1c2ccccc2[nH]c(=S)n1-c1cccnc1 | -25% | 5% | 7% | -17% | / | / | / | / | /
O=C(NCCCN1CCCCC1)c1cc(Sc2ccc(Cl)cc2)nc2ccccc12 | / | / | 5% | / | / | / | / | / | /
Cc1nc2nc(NC(=O)c3ccccc3F)[nH]n2c(=O)c1Cl | / | / | -1% | / | / | / | / | / | /
CCOc1cc(/C=C2\SC(N)=NC2=O)ccc1O | 7.9µM* | -7% | -20% | 20% | -14%[10.4 µM] | -4% | -12% | -1% | 1%
CC1=NN(c2nc3ccccc3[nH]2)C(=O)C1Cc1ccccc1 (stereo not given) | 18µM* | -1% | -5% | ? | -21% | ? | 23% | 6% | 9%
CC(C(=O)Nc1cccc([N+](=O)[O-])c1)[n+]1ccccc1 (stereo not given) | 16µM* | 9% | 0% | 11% | ? | 8% | 5% | 0% | 17%
Cc1ccc(CN2CCCn3nc(C(=O)NCCc4ccccc4Cl)cc3C2=O)cc1 | / | / | -3% | / | / | / | / | / | /
S=c1nc[nH]c2c1ncn2C1CCCC1 | 4µM* | -1% | ? | 3% | 8%[38.3 µM] | -3% | -3% | -11% | -5%
Cc1nc(SCC(=O)c2ccc(F)cc2)n[nH]1 | 28µM* | 17% | ? | -16% | 16%[10.4 µM] | 14% | 6% | -4% | 8%
O=c1c2cn[nH]c2[nH]c(=S)n1-c1ccccc1Cl | 25µM* | -4% | -15% | ? | 28% | 17% | 7% | 2% | 13%
CCCC[C@@H](C)/C=C(C)/C=C(\C)C(=O)NC1=C[C@@](O)(/C=C/C=C/C=C/C(=O)NC2=C(O)CCC2=O)[C@@H]2O[C@@H]2C1=O | -9% | / | / | / | / | / | / | / | /
Cc1ccc(C)n1-c1nc(=S)[nH][nH]1 | 18µM* | 14% | ? | -6% | -3%[10.4 µM] | -8% | 2% | -22% | -21%
COCC(=O)N/N=C/c1c(C)[nH]n(-c2ccccc2)c1=O | 7.1µM* | 18% | -2% | -14% | 23% | -1% | -6% | -4% | 2%
C[C@]12C=CC(=O)C=C1CCC1C2C(=O)C[C@]2(C)C1CC[C@]2(O)C(=O)CO (stereo not given in full) | 5% | / | / | / | / | / | / | / | /
CSc1ccc(CNc2ncc(-c3cccc([N+](=O)[O-])c3)n2C)cc1 | 20µM* | -5% | 1% | -11% | ? | -9% | -3% | -3% | 7%
Cc1ccc(C)c(OCCOCCN2CC(C)OC(C)C2)c1C (stereo not given) | 18µM* | -2% | -6% | 14% | -2%[10.4 µM] | -1% | 6% | 5% | 0%
NC(=S)NNc1c(F)c(F)c(F)c(F)c1F | 16µM* | -1% | -2% | ? | -1%[10.4 µM] | -12% | -11% | 5% | 1%
CC(=O)c1ccc(NC(=S)NC(=O)c2c(Cl)c(C)nn2C)cc1 | 6.3µM* | 4% | 3% | -19% | ? | 17% | 10% | 14% | 1%
Cc1ccc(Nc2cc(C)c3c(O)cccc3n2)cc1C | ? | -2% | -9% | -10% | 6%[38.3 µM] | -1% | ? | ? | 21µM*
O=[N+]([O-])c1ccc(N2CCCCCC2)c2nonc12 | 1% | -1% | 1% | -12% | / | / | / | / | /
SMILES | Giardia FBPA inh-1 | LmPK inhibitor | TbPYK inhibitor | RE007 growth inh | Giardia growth | Mammal cell tox | Giardia FBPA inh-2 | Rabbit aldolase | GAPDH counter
CCOc1ccc(S(=O)(=O)N(C)c2ccc(OCC(=O)Nc3nccs3)cc2)cc1 | -1% | 3% | 1% | 7% | / | / | / | / | /
O=[N+]([O-])c1ccc(/C=N/NC2=NS(=O)(=O)c3ccccc32)cc1 | -8% | 1% | 0% | -16% | / | / | / | / | /
Cn1c(=O)oc2cc(S(=O)(=O)CCC(=O)N3CCN(c4cccc(Cl)c4)CC3)ccc21 | / | / | 7% | / | / | / | / | / | /
C/C(CC1CC(C)(C)OC1=O)=N\NC(N)=S (stereo not given) | 20µM* | 1% | -2% | 24% | -29% | -12% | 5% | 5% | 3%
Nc1ncnc(Sc2ncccn2)c1[N+](=O)[O-] | 18µM* | 2% | -5% | -19% | 5%[10.4 µM] | ? | 4% | -2% | 18%
COc1cc(NS(=O)(=O)c2ccc(N)cc2)nc(C)n1 | / | / | -3% | / | / | / | / | / | /
Cc1ccc(NCc2ccncc2)c(Br)c1 | ? | -1% | 46% | 4% | / | / | / | / | /
COc1ccc(NS(=O)(=O)c2ccc3c(c2)CCN3C(=O)CCC(=O)O)cc1Cl | / | / | 0% | / | / | / | / | / | /
CCOC(=O)c1ccc(N2CCN(c3ccc(F)cc3)CC2)c(NC(=O)Nc2ccc(CC)cc2)c1 | / | / | 3% | / | / | / | / | / | /
Cc1ccccc1CNC(=O)CCS(=O)(=O)c1cc2c3c(c1)CCN3C(=O)CC2 | / | / | 1% | / | / | / | / | / | /
Cc1c(O)c(O)cc2c1CC=C1[C@]3(C)CC[C@]4(C)CC[C@@](C)(C(=O)O)CC4[C@]3(C)CC[C@]12C (stereo not given in full) | -11% | / | / | / | / | / | / | / | /
CC1=NN(c2ccccc2)C(=O)/C1=C/N(C)C | -28% | -10% | 13% | ? | / | / | / | / | /

Screens (PubChem)
